The record followed here is ChEMBL document CHEMBL2218924, “A broad activity screen in support of a chemogenomic map for kinase signalling research and drug discovery” (Biochem J, 2013).

In assay [1] the target is Fibroblast growth factor receptor 2 (Homo sapiens) (UniProt P21802). Conditions: at 10 µM.
Assay [2] concerns the target Fibroblast growth factor receptor 3 (Homo sapiens) (UniProt P22607). Conditions: at 1 µM.
The target is the same in assay [3]. Conditions: at 10 µM.
In assay [4] the target is Fibroblast growth factor receptor 1 (Homo sapiens) (UniProt P11362). Conditions: at 1 µM.
For assay [5] the target is unchanged. The conditions noted are these: at 10 µM.
Assay [6] addresses Fibroblast growth factor receptor 4 (Homo sapiens) (UniProt P22455). The conditions noted are these: at 10 µM.
Assay [7] has as its target Focal adhesion kinase 1 (Homo sapiens) (UniProt Q05397). Conditions: at 10 µM.
For assay [8], the target named is Fibroblast growth factor receptor 4 (Homo sapiens) (UniProt P22455). The conditions noted are these: at 1 µM.
Assay [9] addresses Tyrosine-protein kinase Fer (Homo sapiens) (UniProt P16591). The conditions noted are these: at 1 µM.
The target of assay [10] is Fibroblast growth factor receptor 2 (Homo sapiens) (UniProt P21802). The conditions noted are these: at 1 µM.

Chain of Fibroblast growth factor receptor 3 (Homo sapiens) (P22607 23-806 limits assumed): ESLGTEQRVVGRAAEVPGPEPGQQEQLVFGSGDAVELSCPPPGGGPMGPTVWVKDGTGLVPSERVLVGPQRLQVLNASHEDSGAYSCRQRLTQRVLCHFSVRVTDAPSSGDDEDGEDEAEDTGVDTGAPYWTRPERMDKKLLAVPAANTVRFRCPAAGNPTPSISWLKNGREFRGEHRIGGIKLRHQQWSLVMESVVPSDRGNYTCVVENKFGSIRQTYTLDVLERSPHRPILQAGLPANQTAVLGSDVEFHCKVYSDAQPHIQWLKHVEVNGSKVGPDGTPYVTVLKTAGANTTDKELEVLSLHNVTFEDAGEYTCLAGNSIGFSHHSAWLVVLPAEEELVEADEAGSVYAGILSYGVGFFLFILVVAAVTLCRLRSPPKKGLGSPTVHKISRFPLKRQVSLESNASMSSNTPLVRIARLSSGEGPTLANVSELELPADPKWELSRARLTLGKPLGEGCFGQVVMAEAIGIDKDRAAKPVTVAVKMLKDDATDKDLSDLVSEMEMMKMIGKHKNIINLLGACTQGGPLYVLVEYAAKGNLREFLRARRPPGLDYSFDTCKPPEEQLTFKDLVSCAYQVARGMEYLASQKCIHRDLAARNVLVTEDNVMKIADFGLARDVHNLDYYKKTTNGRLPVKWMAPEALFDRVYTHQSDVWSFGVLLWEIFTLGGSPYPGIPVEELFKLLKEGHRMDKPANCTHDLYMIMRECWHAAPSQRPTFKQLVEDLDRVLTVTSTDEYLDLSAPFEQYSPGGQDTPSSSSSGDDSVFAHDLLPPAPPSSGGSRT
Chain of Fibroblast growth factor receptor 2 (Homo sapiens) (P21802 22-821 limits assumed): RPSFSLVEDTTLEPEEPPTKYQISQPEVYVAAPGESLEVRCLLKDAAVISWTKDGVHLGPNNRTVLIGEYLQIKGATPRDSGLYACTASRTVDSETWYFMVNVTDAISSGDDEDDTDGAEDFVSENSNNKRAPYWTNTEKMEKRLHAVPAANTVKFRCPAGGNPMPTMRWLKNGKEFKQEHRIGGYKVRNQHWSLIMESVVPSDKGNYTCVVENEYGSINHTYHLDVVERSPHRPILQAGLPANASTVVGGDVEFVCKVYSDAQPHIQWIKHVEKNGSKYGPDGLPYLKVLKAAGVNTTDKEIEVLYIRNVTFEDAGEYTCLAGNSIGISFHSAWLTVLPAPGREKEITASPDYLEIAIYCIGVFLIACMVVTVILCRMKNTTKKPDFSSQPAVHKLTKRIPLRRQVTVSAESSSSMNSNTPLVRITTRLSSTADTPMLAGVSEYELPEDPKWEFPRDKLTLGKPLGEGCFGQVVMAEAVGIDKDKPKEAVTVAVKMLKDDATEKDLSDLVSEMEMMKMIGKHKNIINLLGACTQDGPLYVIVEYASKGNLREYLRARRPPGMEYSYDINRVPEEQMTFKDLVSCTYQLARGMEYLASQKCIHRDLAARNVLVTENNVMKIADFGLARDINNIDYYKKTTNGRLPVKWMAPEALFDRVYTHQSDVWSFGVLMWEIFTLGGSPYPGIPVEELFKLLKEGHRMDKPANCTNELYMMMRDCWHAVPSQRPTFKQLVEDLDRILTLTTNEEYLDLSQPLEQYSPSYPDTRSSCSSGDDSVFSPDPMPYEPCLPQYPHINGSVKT
Chain of Fibroblast growth factor receptor 1 (Homo sapiens) (P11362 22-822 limits assumed): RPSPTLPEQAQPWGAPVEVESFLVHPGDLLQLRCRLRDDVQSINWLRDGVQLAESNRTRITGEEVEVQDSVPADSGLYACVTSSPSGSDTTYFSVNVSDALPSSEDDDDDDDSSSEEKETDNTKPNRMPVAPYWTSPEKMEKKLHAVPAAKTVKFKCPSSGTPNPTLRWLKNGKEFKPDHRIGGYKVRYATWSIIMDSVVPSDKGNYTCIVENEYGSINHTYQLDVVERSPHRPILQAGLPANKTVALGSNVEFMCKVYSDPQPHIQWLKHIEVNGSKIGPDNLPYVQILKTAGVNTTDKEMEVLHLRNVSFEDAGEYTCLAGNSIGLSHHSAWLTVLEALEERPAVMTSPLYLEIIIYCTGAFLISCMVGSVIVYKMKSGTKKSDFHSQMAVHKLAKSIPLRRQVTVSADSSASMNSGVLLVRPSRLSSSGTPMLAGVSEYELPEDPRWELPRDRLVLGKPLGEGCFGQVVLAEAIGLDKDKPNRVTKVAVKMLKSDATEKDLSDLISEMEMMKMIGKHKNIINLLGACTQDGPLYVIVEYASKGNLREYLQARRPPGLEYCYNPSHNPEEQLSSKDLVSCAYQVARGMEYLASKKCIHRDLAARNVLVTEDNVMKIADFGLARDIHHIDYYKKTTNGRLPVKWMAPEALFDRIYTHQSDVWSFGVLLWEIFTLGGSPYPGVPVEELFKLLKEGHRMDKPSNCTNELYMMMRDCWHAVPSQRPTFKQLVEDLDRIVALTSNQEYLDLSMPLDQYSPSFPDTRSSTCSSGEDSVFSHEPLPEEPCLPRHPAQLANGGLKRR
Chain of Focal adhesion kinase 1 (Homo sapiens) (Q05397 2-1052 limits assumed): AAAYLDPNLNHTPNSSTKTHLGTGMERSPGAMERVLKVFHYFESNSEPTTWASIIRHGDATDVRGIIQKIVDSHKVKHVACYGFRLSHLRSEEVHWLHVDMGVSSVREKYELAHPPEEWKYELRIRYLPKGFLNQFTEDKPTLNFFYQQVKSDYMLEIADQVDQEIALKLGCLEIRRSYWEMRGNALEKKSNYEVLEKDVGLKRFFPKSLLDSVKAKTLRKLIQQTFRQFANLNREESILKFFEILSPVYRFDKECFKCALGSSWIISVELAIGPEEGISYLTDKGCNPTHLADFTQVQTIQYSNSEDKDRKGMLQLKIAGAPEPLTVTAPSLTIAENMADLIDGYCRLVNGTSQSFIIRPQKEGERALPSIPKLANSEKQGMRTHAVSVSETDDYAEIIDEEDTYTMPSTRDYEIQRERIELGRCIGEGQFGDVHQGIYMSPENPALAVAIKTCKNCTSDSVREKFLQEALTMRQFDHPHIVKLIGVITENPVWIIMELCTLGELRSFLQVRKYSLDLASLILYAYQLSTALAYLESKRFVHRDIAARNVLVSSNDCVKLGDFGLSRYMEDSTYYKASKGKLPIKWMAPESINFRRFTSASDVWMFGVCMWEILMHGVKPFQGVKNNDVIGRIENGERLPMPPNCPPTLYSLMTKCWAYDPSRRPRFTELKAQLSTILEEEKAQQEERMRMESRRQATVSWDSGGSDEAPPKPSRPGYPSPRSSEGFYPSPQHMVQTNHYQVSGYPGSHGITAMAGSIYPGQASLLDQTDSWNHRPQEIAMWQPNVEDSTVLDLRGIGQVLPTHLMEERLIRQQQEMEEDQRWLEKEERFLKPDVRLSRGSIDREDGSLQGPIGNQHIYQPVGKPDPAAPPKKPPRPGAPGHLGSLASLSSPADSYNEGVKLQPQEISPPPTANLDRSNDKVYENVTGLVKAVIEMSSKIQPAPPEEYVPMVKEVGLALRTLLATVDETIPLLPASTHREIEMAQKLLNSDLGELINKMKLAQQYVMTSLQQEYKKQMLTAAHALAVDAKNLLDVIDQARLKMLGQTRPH
Chain of Fibroblast growth factor receptor 4 (Homo sapiens) (P22455 22-802 limits assumed): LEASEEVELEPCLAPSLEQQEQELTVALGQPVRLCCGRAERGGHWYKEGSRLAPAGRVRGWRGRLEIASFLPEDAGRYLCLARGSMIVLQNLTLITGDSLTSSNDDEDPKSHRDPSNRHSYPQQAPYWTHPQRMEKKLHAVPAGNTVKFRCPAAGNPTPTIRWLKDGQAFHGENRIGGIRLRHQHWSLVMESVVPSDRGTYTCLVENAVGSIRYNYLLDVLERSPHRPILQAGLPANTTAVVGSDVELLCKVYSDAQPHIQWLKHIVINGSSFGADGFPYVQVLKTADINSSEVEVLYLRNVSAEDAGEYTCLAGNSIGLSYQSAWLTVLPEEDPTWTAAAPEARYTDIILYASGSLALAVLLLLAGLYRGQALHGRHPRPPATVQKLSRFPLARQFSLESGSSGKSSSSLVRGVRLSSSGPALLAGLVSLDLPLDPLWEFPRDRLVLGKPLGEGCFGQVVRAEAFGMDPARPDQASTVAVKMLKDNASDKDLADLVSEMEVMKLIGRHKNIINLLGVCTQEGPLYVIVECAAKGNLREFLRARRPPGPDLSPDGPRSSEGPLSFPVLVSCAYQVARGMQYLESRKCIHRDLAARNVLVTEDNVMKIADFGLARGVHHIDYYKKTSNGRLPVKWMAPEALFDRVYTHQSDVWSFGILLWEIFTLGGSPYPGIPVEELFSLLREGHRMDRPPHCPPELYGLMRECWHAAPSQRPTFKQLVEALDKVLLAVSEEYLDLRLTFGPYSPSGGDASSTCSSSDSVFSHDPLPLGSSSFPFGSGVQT
Chain of Tyrosine-protein kinase Fer (Homo sapiens) (P16591 whole entry, looked up): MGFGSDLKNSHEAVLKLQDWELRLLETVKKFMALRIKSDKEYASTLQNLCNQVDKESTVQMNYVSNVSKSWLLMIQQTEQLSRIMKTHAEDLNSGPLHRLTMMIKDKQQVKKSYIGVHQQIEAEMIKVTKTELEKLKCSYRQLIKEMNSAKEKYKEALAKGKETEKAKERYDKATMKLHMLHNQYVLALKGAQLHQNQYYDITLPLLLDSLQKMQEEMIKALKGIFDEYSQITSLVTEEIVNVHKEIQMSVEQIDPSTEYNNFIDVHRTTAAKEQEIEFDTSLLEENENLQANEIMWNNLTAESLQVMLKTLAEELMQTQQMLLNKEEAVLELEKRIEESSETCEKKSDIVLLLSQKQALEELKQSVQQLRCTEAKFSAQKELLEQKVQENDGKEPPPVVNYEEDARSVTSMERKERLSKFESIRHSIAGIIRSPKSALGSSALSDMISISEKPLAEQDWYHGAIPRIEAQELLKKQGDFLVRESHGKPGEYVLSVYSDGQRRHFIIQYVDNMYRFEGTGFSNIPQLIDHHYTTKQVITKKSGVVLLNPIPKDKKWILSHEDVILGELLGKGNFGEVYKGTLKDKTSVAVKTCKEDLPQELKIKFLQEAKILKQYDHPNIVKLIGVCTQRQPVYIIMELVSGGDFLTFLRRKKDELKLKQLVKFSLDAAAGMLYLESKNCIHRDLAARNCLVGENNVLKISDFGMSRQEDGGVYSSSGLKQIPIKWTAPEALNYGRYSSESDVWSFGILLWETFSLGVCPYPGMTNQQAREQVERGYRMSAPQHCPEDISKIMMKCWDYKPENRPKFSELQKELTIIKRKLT

As for `N/C(=N\[N+](=O)[O-])N/N=C\c1ccc(-c2cccc([N+](=O)[O-])c2)o1`, the residual activity in assay [1] came to 92%; in [2] it was 95%; in assay [3], 92%.

On to `c1cc(-c2cnn3cc(-c4ccc(OCCN5CCCCC5)cc4)cnc23)ccn1`, for which the residual activity in [4] worked out at 47%; in [5] it was 5%; in [6], 72%.

Turning to `CC(C)[C@H](CO)Nc1nc(Nc2cccc(Cl)c2)c2ncn(C(C)C)c2n1`, the residual activity in assay [7] is 13%; in assay [4], 98%; in assay [5], 15%; in [3] it was 56%; in assay [8] it was 118%; in assay [9] it was 90%.

For the molecule `O=C1Nc2ccc3ncsc3c2/C1=C/c1c[nH]cn1`, the residual activity was found to be 13% in assay [7]; 9% in [4]; 1% in assay [5]; 18% in assay [10]; 3% in assay [1]; 19% in assay [2]. Moreover, the figures for the residual activity in assay [3], in [8] and in assay [6] were 9%, 112% and 84%, respectively.

With `O=[N+]([O-])/C=C/c1ccc2c(c1)OCO2`, the residual activity in [7] turned out to be 72%; in assay [4], 115%; in assay [5], 94%; in assay [10] it was 108%; in assay [1], 97%; in [2] it was 104%. The residual activity was 107% in assay [3], 135% in assay [8], 104% in [6] and 114% in [9].

With `O=c1[nH]c2ccccc2n1C1CCN(Cc2ccc(-c3nc4cc5[nH]cnc5cc4nc3-c3ccccc3)cc2)CC1`, the residual activity in [7] was determined as 87%; in assay [4], 112%; in [5] it was 38%; in assay [10], 111%; in assay [1], 78%; in [2] it was 115%. Further, the residual activity in [3] was found to be 99%; in [8], 111%; in assay [6], 88%; in [9], 112%.

Regarding `CC(C)(C)c1cc(C=C(C#N)C#N)cc(Br)c1O`, the residual activity in [7] is 104%; in [4], 108%; in assay [10], 99%; in [1] it was 105%; in assay [2] it was 126%; in assay [3], 99%. The figures for the residual activity in assay [8], in assay [6] and in assay [9] were 118%, 102% and 120%, respectively.

On to `C[S+]([O-])c1ccc(-c2nc(-c3ccc(F)cc3)c(-c3ccncc3)[nH]2)cc1` (stereo unspecified), for which the residual activity stood at 115% in assay [7]; 142% in assay [4]; 90% in assay [5]; 99% in assay [10]; 81% in assay [1]; 115% in assay [2]. The residual activity was 99% in [3], 110% in assay [8], 97% in assay [6] and 107% in assay [9].

Consider `COC(=O)[C@@]1(O)C[C@H]2O[C@]1(C)n1c3ccccc3c3c4c(c5c6ccccc6n2c5c31)C(=O)NC4`, for which the residual activity was 5% in assay [7]; 10% in assay [4]; 11% in [5]; 20% in assay [10]; 2% in assay [1]; 17% in assay [2]. The residual activity in [3] is 2%; in [8], 88%; in [6], 36%; in assay [9], 2%.

As to `O=C1NC(=O)c2c1c1c3ccccc3n3c1c1c2c2ccccc2n1C1CCC3O1`, the residual activity in assay [4] was determined as 72%; in assay [5], 41%; in assay [10] it was 83%; in assay [1], 78%; in [2] it was 82%; in assay [3], 92%. Moreover, the residual activity in [9] is 33%.

`COc1cc2ncnc(Nc3ccc(OCc4ccccc4)cc3)c2cc1OC`: the residual activity in [7] amounted to 81%; in assay [4] it was 88%; in assay [5], 69%; in assay [10], 100%; in assay [1] it was 109%; in assay [2] it was 97%. Moreover, the residual activity stood at 100% in assay [3], 122% in assay [8], 99% in assay [6] and 111% in assay [9].

Turning to `O=C1c2ccccc2-c2nc3nnnn3nc21`, the residual activity in [4] was 113%; in [5] it was 81%; in assay [10], 118%; in [1], 135%; in assay [2], 125%; in [3] it was 132%. In addition, the residual activity in [8] stood at 118%; in assay [6], 106%; in assay [9], 112%.

As to `COc1ccc2c(c1)/C(=C/c1cnc[nH]1)C(=O)N2`, the residual activity was 25% in assay [7]; 65% in assay [4]; 3% in assay [5]; 53% in assay [10]; 12% in assay [1]; 61% in assay [2]. In addition, in [3], the residual activity was determined as 14%.

In the case of `CCc1nc(-c2ccc(OC)cc2)[nH]c1-c1ccncc1`, the residual activity was 81% in assay [7]; 104% in assay [4]; 80% in assay [5]; 121% in assay [10]; 124% in [3]; 102% in assay [8]. In addition, the figures for the residual activity in [6] and in assay [9] were 109% and 104%, respectively.

In the case of `COc1cc(OC)c(/C=C2\C(=O)Nc3ccccc32)c(OC)c1`, the residual activity in [7] is 81%; in [4] it was 107%; in assay [5] it was 88%; in assay [10] it was 102%; in assay [1], 90%; in assay [9], 97%.

Consider `CCn1cnc2c(Nc3cccc(Cl)c3)nc(N[C@@H]3CCCC[C@@H]3N)nc21`, for which the residual activity in [7] is 12%; in assay [4] it was 76%; in assay [5], 11%; in assay [1] it was 34%; in assay [2] it was 113%; in [3], 53%. The residual activity in assay [8] is 118%; in assay [6], 79%; in assay [9] it was 85%.

For the molecule `COc1ccc2c(c[n+](C)c3c4cc5c(cc4ccc23)OCO5)c1OC`, the residual activity came to 93% in assay [7]; 85% in [4]; 44% in assay [5]; 57% in assay [3]; 100% in [6].

Usually residual activity stands for the signal under treatment as a percentage of the control signal.
